The source of these data is PubChem BioAssay AID1069 (NMMLSC, 2008).

The assay in a line: LNCaP granularity increase inducers, single-point recheck – cell-based, side scatter shift, flow cytometry, confirmation (AID 1069).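 Note: LNCaP human prostate cancer cells in low-serum medium with charcoal-stripped FBS; percent of cells with raised granularity gated so DMSO controls show 10%.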 The following applies: LNCaP differentiation, 4 d, stronger effect = higher value. (Flow cytometry measures light scatter and fluorescence of single cells or particles in a stream.)

Activity calls are given as the source filed them.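 Rule for the calls: active = high combined rank on largest and smallest cell-count-weighted shift across three tests, rank score above 45, floors 50 and 25 (some results past the limit were not filed as active); inactive = the rest.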

Consider `Cc1ccc(NC(=O)CCNS(=O)(=O)c2ccc3c(c2)oc(=O)n3C)c(C)c1`, for which the side scatter shift was 1.7% (inactive) (at 100 µM) and 5.85% (side scatter shift, at 10 µM).

As for `Cc1oc(-c2ccc(Cl)cc2)nc1CN1CCC(C(=O)NCc2cccnc2)CC1`, the side scatter shift is 30% (inactive) (at 100 µM) and 5.8% (side scatter shift, at 10 µM).

Turning to `CCCCn1c2c(c3ccccc31)CCc1nonc1-2`, the side scatter shift (at 100 µM) was 20.1% (inactive) and the side scatter shift (side scatter shift, at 10 µM) is 2.8%.

`CCN(CCNC(=O)C1CCCN(Cc2nc(-c3ccc(OC)cc3)oc2C)C1)c1ccccc1` (stereo unspecified): the side scatter shift is, setting by setting: (at 100 µM) 27.8% (inactive); (side scatter shift, at 10 µM) 35.5%.

Consider `COc1ccc(CCn2c(=N)c(C(=O)NCc3ccco3)cc3c(=O)n4ccccc4nc32)cc1`, for which the side scatter shift (at 100 µM) is 59.4% (inactive) and the side scatter shift (side scatter shift, at 10 µM) was found to be 4.85%.

With `COc1ccc(-c2noc(-c3cc(Cl)ccc3Cl)n2)cc1OC`, the side scatter shift runs as follows: (at 100 µM) 49.4% (inactive); (side scatter shift, at 10 µM) 7.6%.

Consider `Cn1c(=O)cc(OCC(=O)NCCCN2CCN(c3ccccc3F)CC2)c2ccccc21`, for which the side scatter shift by setting is: (at 100 µM) 66.5% (active); (side scatter shift, at 10 µM) 4.5%.

Turning to `O=C(NCCCN1CCN(c2cccc(Cl)c2)CC1)c1cccc(N2CCCC2=O)c1`, the side scatter shift was 50.5% (active) (at 100 µM) and 7.7% (side scatter shift, at 10 µM).

For the molecule `CCN1CCN(CCNC(=O)C2CCCN(Cc3nc(-c4cccc(Cl)c4)oc3C)C2)CC1` (stereo unspecified), the side scatter shift is 14.3% (inactive) (at 100 µM) and 32.2% (side scatter shift, at 10 µM).

Turning to `CCOc1ccc(C(=O)Nc2ccc(Cl)cn2)cc1Cl`, the side scatter shift runs as follows: (at 100 µM) 22% (inactive); (side scatter shift, at 10 µM) 2.75%.

Consider `CCc1ccc(-c2nc(CN3CCC(C(=O)N4CCN(c5ccccc5)CC4)CC3)c(C)o2)cc1`, for which the side scatter shift reads like this: (at 100 µM) 44.4% (inactive); (side scatter shift, at 10 µM) 19.8%.

On to `O=S1(=O)C=C(Sc2nc3ccccc3s2)c2ccccc21`, for which the side scatter shift runs as follows: (at 100 µM) 7.7% (inactive); (side scatter shift, at 10 µM) 17.9%.

Consider `Cc1ccc(C2=Nc3ccccc3NC(C)(c3ccc(C)o3)C2)o1` (stereo unspecified), for which the side scatter shift is, setting by setting: (at 100 µM) 7.1% (inactive); (side scatter shift, at 10 µM) 10.1%.

On to `COc1ccc(Cc2nc(-c3ccc(-n4cccc4)cc3)no2)cc1OC`, for which the side scatter shift (at 100 µM) is 23.5% (inactive) and the side scatter shift (side scatter shift, at 10 µM) worked out at 15.8%.

Take `O=C(CCn1c(=O)[nH]c2ccccc2c1=O)NCCCN1CCN(c2cccc(Cl)c2)CC1`: the side scatter shift by setting is: (at 100 µM) 35.7% (inactive); (side scatter shift, at 10 µM) 11.1%.

`Cn1c(=O)[nH]c(=O)c2c1nc(Br)n2CCCSc1nc2ccccc2o1`: the side scatter shift (at 100 µM) is 0% (inactive) and the side scatter shift (side scatter shift, at 10 µM) was 8%.

For the molecule `CCOC(=O)c1c(NCc2ccc3c(c2)OCO3)c2ccccc2[nH]c1=O`, the side scatter shift (at 100 µM) was 12.8% (inactive) and the side scatter shift (side scatter shift, at 10 µM) worked out at 4.75%.

Consider `COc1ccccc1N1CCN(Cc2cc(Br)c(O)c3ncccc23)CC1`, for which the side scatter shift (at 100 µM) is 35.3% (inactive) and the side scatter shift (side scatter shift, at 10 µM) was determined as 17.4%.

Turning to `CCOC(=O)c1sc2ncnc(N3CCN(c4ccc(OC)cc4)CC3)c2c1C`, the side scatter shift by setting is: (at 100 µM) 25% (inactive); (side scatter shift, at 10 µM) 9.55%.

On to `CCn1c(=O)cc(OCC(=O)NCCCN2CCN(c3cccc(Cl)c3)CC2)c2ccccc21`, for which the side scatter shift (at 100 µM) was 40% (inactive) and the side scatter shift (side scatter shift, at 10 µM) came to 18.3%.

For the molecule `C=CCn1cc(C(=O)N2CCN(C)CC2)c(=O)c2cc(S(=O)(=O)N3CCCC3)ccc21`, the side scatter shift by setting is: (at 100 µM) 8.9% (inactive); (side scatter shift, at 10 µM) 1.6%.

Turning to `O=C(Cn1ccc2ccccc2c1=O)NCCC(=O)N1CCN(c2cccc(C(F)(F)F)c2)CC1`, the side scatter shift is 5.2% (inactive) (at 100 µM) and 2.4% (side scatter shift, at 10 µM).

As for `Cc1cccc(-c2nsc(SCC(=O)Nc3nccs3)n2)c1`, the side scatter shift is, setting by setting: (at 100 µM) 68.1% (active); (side scatter shift, at 10 µM) 6.2%.

On to `CCc1ccc(-c2nc(CN3CCC(C(=O)NCc4ccc(F)cc4)CC3)c(C)o2)cc1`, for which the side scatter shift (at 100 µM) is 0% (inactive) and the side scatter shift (side scatter shift, at 10 µM) was determined as 17.9%.

As to `CCOC(=O)N1CCN(C(=O)Cc2ccc(-n3c(=O)[nH]c4ccccc4c3=O)cc2)CC1`, the side scatter shift reads like this: (at 100 µM) 6.3% (inactive); (side scatter shift, at 10 µM) 2.6%.

Take `CCC(CC)C(=O)Nc1cccc(C(=O)NCc2ccco2)c1`: the side scatter shift by setting is: (at 100 µM) 14.1% (inactive); (side scatter shift, at 10 µM) 6%.

As to `O=C(NCCc1c[nH]c2ccccc12)C(F)(F)C(F)F`, the side scatter shift was 9% (inactive) (at 100 µM) and 5.05% (side scatter shift, at 10 µM).

For the molecule `CC(=O)c1cccc(NC2c3ccccc3C(=O)N2Cc2ccc3c(c2)OCO3)c1` (stereo unspecified), the side scatter shift (at 100 µM) was 24% (inactive) and the side scatter shift (side scatter shift, at 10 µM) stood at 4.25%.

For the molecule `CCN(CC)CCCNC(=O)c1cc2c(-c3ccc(Cl)cc3)nn(C)c2s1`, the side scatter shift was 61.5% (active) (at 100 µM) and 81.5% (side scatter shift, at 10 µM).

With `COC(=O)c1ccccc1NC(=O)CN1CCC(n2nnc3cc(F)ccc32)CC1`, the side scatter shift is, setting by setting: (at 100 µM) 25.9% (inactive); (side scatter shift, at 10 µM) 6.9%.

For the molecule `Cc1ccc(-c2noc(CCC(=O)NCCCN3CCN(c4cccc(Cl)c4)CC3)n2)cc1`, the side scatter shift reads like this: (at 100 µM) 31.8% (inactive); (side scatter shift, at 10 µM) 11.5%.

With `Cc1oc(-c2ccccc2F)nc1CN1CCC(C(=O)NCc2cccnc2)CC1`, the side scatter shift is 8.3% (inactive) (at 100 µM) and 3.9% (side scatter shift, at 10 µM).

On to `CCOc1ccc(NC(=O)COc2nsnc2N2CCCCC2)cc1`, for which the side scatter shift reads like this: (at 100 µM) 8.7% (inactive); (side scatter shift, at 10 µM) 6.35%.

On to `COc1ccccc1CNC(=O)C1CCN(Cc2nc(-c3cccc(Cl)c3)oc2C)CC1`, for which the side scatter shift (at 100 µM) is 33.3% (inactive) and the side scatter shift (side scatter shift, at 10 µM) came to 3.35%.

Turning to `Cc1cc(C)n2nnnc2c1C#N`, the side scatter shift was 3.9% (inactive) (at 100 µM) and 6.4% (side scatter shift, at 10 µM).

Regarding `O=C(c1ccc2c(c1)OCCO2)N1CCCCC1`, the side scatter shift reads like this: (at 100 µM) 7.7% (inactive); (side scatter shift, at 10 µM) 8.05%.

As to `Cc1ccc(Cl)cc1N1CCN(C(=O)c2cc3c(=O)n(C)c4ccccc4c3n2C)CC1`, the side scatter shift is, setting by setting: (at 100 µM) 12.9% (inactive); (side scatter shift, at 10 µM) 22.5%.

As to `CCN(CC)CCNC(=O)c1ccc(N2CCCCC2)c(NS(=O)(=O)c2ccc(C)cc2)c1`, the side scatter shift reads like this: (at 100 µM) 17.6% (inactive); (side scatter shift, at 10 µM) 38.6%.
